From PubChem BioAssay AID720549 (National Center for Advancing Translational Sciences (NCATS), 2013) come the findings set out here.

Values joined by “and” are separate entries in the source; they are usually repeats but may differ in a detail not shown here. Identical values can stand only once. Results filed as inconclusive are left out. Entries that show only a call come without a potency. Where a structure was tested more than once in an assay, its records may differ in their call. Active and inactive are the calls of the source. Calls come from the whole dose curve; as a rule, active = well fitted inhibition curve with a large enough effect; inconclusive = small, poorly fitted or top-dose-only effect; inactive = flat fitted curve, though single readings scatter.

This assay addresses RecQ-like DNA helicase BLM (Homo sapiens) (UniProt P54132). The assay can be described thus: qHTS for Inhibitors of Bloom's syndrome helicase (BLM): Helicase ATPase Orthogonal Confirmatory Assay for SAR. Summed up: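 Purified BLM (2 nM) in Tris-HCl pH 8.0 with MgCl2, DTT, Tween-20, preincubated 15 min with compound. Reaction with 200 nM ssDNA and 100 uM ATP ran 15 min; ADP-Glo luminescence, four-parameter Hill fit.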
A general note: Quantitative high-throughput screening tests each substance at several concentrations.

RecQ-like DNA helicase BLM (Homo sapiens), sequence (P54132 whole entry, looked up): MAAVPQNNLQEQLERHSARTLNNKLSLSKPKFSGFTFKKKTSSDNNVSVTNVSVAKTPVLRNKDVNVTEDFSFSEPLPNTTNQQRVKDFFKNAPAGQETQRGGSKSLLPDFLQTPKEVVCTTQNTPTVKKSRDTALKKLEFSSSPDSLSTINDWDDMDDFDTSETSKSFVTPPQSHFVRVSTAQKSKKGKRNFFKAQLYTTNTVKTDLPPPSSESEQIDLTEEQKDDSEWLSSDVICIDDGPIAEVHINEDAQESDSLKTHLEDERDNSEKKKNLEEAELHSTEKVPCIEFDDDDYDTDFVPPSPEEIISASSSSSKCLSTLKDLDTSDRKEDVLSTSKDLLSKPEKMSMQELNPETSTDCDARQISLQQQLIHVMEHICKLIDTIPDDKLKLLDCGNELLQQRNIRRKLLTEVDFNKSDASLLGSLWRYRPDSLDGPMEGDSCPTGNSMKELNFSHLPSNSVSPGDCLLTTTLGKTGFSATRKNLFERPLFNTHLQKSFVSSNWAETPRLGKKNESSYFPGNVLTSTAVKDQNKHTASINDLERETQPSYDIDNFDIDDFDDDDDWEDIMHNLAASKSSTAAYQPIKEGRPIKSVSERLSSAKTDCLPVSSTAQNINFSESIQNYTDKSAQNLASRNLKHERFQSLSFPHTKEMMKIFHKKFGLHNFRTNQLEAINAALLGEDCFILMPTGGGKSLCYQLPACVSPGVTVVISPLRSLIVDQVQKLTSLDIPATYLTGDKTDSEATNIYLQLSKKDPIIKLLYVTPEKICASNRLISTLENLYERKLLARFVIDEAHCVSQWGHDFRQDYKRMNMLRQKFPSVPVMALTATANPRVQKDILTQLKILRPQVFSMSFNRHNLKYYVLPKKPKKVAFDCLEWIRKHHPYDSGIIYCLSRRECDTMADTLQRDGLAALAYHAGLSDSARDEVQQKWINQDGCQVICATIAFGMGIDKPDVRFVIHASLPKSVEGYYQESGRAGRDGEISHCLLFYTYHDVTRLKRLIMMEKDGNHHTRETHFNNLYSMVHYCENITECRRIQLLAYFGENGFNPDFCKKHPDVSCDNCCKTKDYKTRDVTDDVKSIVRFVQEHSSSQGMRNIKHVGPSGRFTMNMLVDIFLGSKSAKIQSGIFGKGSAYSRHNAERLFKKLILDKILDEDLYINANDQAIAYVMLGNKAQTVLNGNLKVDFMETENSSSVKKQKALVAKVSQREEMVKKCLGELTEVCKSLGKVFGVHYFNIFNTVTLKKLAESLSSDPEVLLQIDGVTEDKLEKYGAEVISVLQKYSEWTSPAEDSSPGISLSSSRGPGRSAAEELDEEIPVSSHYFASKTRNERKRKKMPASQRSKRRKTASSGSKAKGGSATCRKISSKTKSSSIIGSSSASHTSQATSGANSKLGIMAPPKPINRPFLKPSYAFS

As for `O=C(Cc1nnc(-c2ccncc2)s1)Nc1ccc(F)c(C(F)(F)F)c1`, the Potency result was “inactive”.

With `O=C(Nc1ccc(F)c(C(F)(F)F)c1)Nc1cccc(-c2ccncc2)n1`, the Potency entry is “inactive”.

Regarding `O=C(Nc1nnc(-c2ccncc2)s1)Nc1cccc2ccccc12`, the Potency is 5.61 µM (active).

Take `Cc1cc(NC(=O)Nc2nnc(-c3cccnc3)s2)ccc1F`: the Potency result was “inactive”.

Consider `CC(C)(C)c1cccc(NC(=O)Nc2nnc(-c3ccncc3)s2)c1`, for which the Potency result was “inactive”.

`O=C(Nc1ccc(F)c(C(F)(F)F)c1)Nc1nnc(-c2ccncc2)o1`: the Potency result was “inactive”.

For `COc1ccccc1CNC(=O)Nc1nnc(-c2ccncc2)s1`, the Potency result is “inactive”.

Turning to `Nc1cc(NC(=O)Nc2nnc(-c3ccncc3)s2)ccc1Cl`, the Potency was 20.4 µM (active).

In the case of `N/C(=N\c1nnc(-c2ccncc2)s1)Nc1ccc(F)c(C(F)(F)F)c1`, the Potency result is “inactive and 20.4 µM (active)”.

Regarding `O=C(Nc1ccc(Cl)c(Cl)c1)Nc1nnc(N2CCNCC2)s1`, the Potency result is “inactive”.

In the case of `O=C(Nc1ccc(-c2nc3ccccc3[nH]2)cc1)Nc1ccc2c(c1)CCCO2`, the Potency result was “inactive”.

As to `O=C(Nc1ccc(Cl)c([N+](=O)[O-])c1)Nc1nnc(-c2ccc(F)cc2)s1`, the Potency entry is “inactive”.

For the molecule `Cc1cc(NC(=O)Nc2nnc(C3CCCCC3)s2)ccc1F`, the Potency result is “inactive”.

With `O=C(Nc1ccc(Cl)c(Cl)c1)N1CCN(c2ccncc2)CC1`, the Potency entry was “inactive”.

As for `N#Cc1cc(NC(=O)Nc2nnc(-c3ccncc3)s2)ccc1-c1ccc[nH]1`, the Potency is 7.25 µM (active).

Consider `O=C(Nc1ccc(Cl)c([N+](=O)[O-])c1)Nc1nnc(C2CCCCC2)s1`, for which the Potency entry was “inactive”.

`O=C(Nc1ccc(-c2nc3ccccc3[nH]2)cc1)Nc1ccc2c(c1)OCCO2`: the Potency result was “inactive”.

In the case of `CCCCCCNC(=O)Nc1nnc(-c2ccncc2)s1`, the Potency result was “inactive”.

Turning to `COc1ccc(NC(=O)Nc2ccc(-c3nc4ccccc4[nH]3)cc2)cc1OC`, the Potency entry is “inactive”.

On to `O=C(NCc1ccccc1)Nc1nnc(-c2ccncc2)s1`, for which the Potency result is “inactive”.

For `O=C(Nc1ccc2sccc2c1)Nc1nnc(-c2ccncc2)s1`, the Potency was 7.25 µM (active).

Regarding `O=C(Nc1ccc2c(c1)OCCO2)Nc1nnc(-c2ccncc2)s1`, the Potency entry is “inactive”.

With `Nc1ccc(-c2nnc(NC(=O)Nc3ccc(Cl)c(Cl)c3)s2)cc1`, the Potency entry was “inactive”.

In the case of `O=C(Nc1ccc2ccccc2c1)Nc1nnc(-c2ccccc2F)s1`, the Potency entry is “inactive”.

In the case of `O=C(Nc1ccc(Cl)c(Cl)c1)Nc1ccnc(-c2ccncc2)n1`, the Potency result was “inactive”.

For the molecule `O=C(Nc1ccc(Oc2ccccc2)cc1)Nc1nnc(-c2ccncc2)s1`, the Potency entry is “inactive”.

In the case of `O=C(Nc1ccc(Cl)c(Cl)c1)Nc1ccc(-c2ccncc2)s1`, the Potency entry was “inactive”.

In the case of `COc1ccc(-c2nnc(NC(=O)Nc3ccc4ccccc4c3)s2)cc1OC`, the Potency entry was “inactive”.

`COc1ccc(OC)c(-c2nnc(NC(=O)Nc3ccc4ccccc4c3)s2)c1`: the Potency entry was “inactive”.

Regarding `O=C(Nc1ccc(-n2ccnc2)c(F)c1)Nc1nnc(-c2ccncc2)s1`, the Potency is 14.5 µM (active).

For the molecule `O=C(Nc1nnc(-c2ccncc2)s1)Nc1ccc(Cl)c2ccccc12`, the Potency entry is “inactive”.

Turning to `O=c1c(Nc2ccc(F)c(C(F)(F)F)c2)c(Nc2nnc(-c3ccncc3)s2)c1=O`, the Potency entry was “inactive”.
